Among the data in PubChem BioAssay AID449762 (Southern Research Specialized Biocontainment Screening …, 2010) are inhibition values, retold here.

About 1,900 (0.58%) of roughly 330,000 compounds were called active. Roughly 4% stayed inconclusive and do not appear here. No stated cut-off is given here; in the data, inconclusive means inhibition above about 70% without an active follow-up result; inactive means below that. The list is a sample of the results. Measured potencies and affinities stand elsewhere.

The assay in a line: M. tuberculosis growth inhibition, HTS (AID 449762).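 Further: bacterial growth assessed after seven days of incubation.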 Particulars: M. tuberculosis H37Rv growth inhibition, 7H9 media; at 25 µM; hits give high values.
Consider `Cc1ccc(CNc2nc3ccccc3n3cnnc23)cc1`, for which the inhibition was -11.5% (inactive).
For the compound `CCc1ccc(Nc2oc(C)cc(=O)c2C(C)=O)cc1`, the inhibition was 70% (inactive).
Consider `C/C(=N\N=C(/N)SC1CC(=O)N(c2cccc(Cl)c2)C1=O)c1cccs1` (stereo not drawn), for which the inhibition was 15.1% (inactive).
Next, `C/C(=N\N=C(/N)SC1CC(=O)N(c2ccccc2)C1=O)c1cccs1` (stereo not drawn): -5.01% (inactive).
Regarding `O=C(C1CC=CCC1)N1CCC(CO)(Cc2ccc(Cl)cc2)CC1` (stereo not drawn), the inhibition is 14.7% (inactive).
Next, `CCCCNc1nc(Nc2ccc(C)c(Cl)c2)c2cnn(C)c2n1`: 10.1% (inactive).
Consider `CCCNc1nc(Nc2ccc(C)c(Cl)c2)c2cnn(C)c2n1`, for which the inhibition was 14.2% (inactive).
For the compound `CC(C)(C)/C(Cn1cncn1)=N\OC(=O)Nc1ccc(Cl)cc1`, the inhibition was 11.8% (inactive).
For the compound `CN(Cc1nccs1)C(=O)CC1C(=O)NCCN1Cc1ccc(-c2ccccc2)cc1` (stereo not drawn), the inhibition is -5.55% (inactive).
Regarding `Cc1nc2cc(C(=O)N3CCC4(CC3)OCCO4)ccc2n1-c1ccc(Br)cc1`, the inhibition is 9.84% (inactive).
With `COC(=O)CSc1nc(N2CCOCC2)c2c(c1C#N)CC(C)(C)OC2`, the inhibition was 4.99% (inactive).
`CC(C)OC(=O)CSc1nc(N2CCOCC2)c2c(c1C#N)CC(C)(C)OC2`: the inhibition was 35.4% (inactive).
Next, `Cc1ccc(N(C(=O)Cn2nnc(-c3ccc(F)cc3)n2)C(C(=O)NC(C)(C)C)c2ccncc2)cc1` (stereo not drawn): 7.5% (inactive); `C#Cc1ccc(CN2CCN(Cc3ccsc3)C(CCO)C2)cc1` (stereo not drawn): -1.98% (inactive); `N#CCCN(C(=O)COC(=O)CNC(=O)c1ccc(-c2ccccc2)cc1)c1ccc(F)cc1`: 67.5% (inactive).
With `C/C(=N\NC(N)=S)c1ccccc1`, the inhibition is 0.26% (inactive).
In the case of `CCCCc1ccc(/C(C)=N/NC(=O)C2CCCC2)cc1`, the inhibition was -4.47% (inactive).
Next, `Cc1ccccc1C(=O)Nc1cccc(N)c1`: -3.59% (inactive).
As for `Cc1ccc(S(=O)(=O)NCCCCCC(=O)Nc2c(C)n(C)n(-c3ccccc3)c2=O)cc1`, the inhibition is -4.12% (inactive).
For `CCCCN(C(=O)c1c(C)noc1C)c1c(N)n(CCC)c(=O)[nH]c1=O`, the inhibition is -2.29% (inactive).
`Cc1ccc(/C=C/C(=O)Nc2ccc(S(=O)(=O)Nc3onc(C)c3C)cc2)cc1`: the inhibition is -4.61% (inactive).
Next, `COCCCNC(=O)/C(C#N)=C/c1c(N2CCN(c3ccccc3)CC2)nc2c(C)cccn2c1=O`: 4.49% (inactive).
`COCCNC(=O)/C(C#N)=C/c1c(N2CCN(c3cccc(Cl)c3)CC2)nc2c(C)cccn2c1=O`: the inhibition was 8.89% (inactive).
`CCOc1ccc(NC(=O)/C(=C\c2ccc(OC(C)=O)c(OC)c2)NC(C)=O)cc1`: the inhibition is 4.59% (inactive).
Turning to `Cc1ccc(-c2nc(CS(=O)CC(=O)NCCN3CCCCC3C)c(C)o2)cc1` (stereo not drawn), the inhibition is -3.03% (inactive).
Next, `CC(C)c1ccc(/C=C2\CC/C(=C\C=N\N(C)C)C2=O)cc1`: -3.15% (inactive); `CN(C)/N=C/C=C1\CC/C(=C\c2ccc(Br)cc2)C1=O`: 3.13% (inactive); `Cc1cc(-n2nc(C)cc2C)nc(N)n1`: -2.23% (inactive).
As to `CCOC(=O)c1c(-c2ccc(F)cc2)csc1NC(=O)CN1C(=O)NC2(CCCCC2C)C1=O` (stereo not drawn), the inhibition was 4.04% (inactive).
As for `COc1ccc(/C=C/c2c(-c3ccc(OC)cc3)oc3cccnc23)cc1`, the inhibition is -6.31% (inactive).
Turning to `COc1ccc(/C=C/c2c(-c3ccc(OC)cc3)oc3ccccc23)cc1`, the inhibition was -5.2% (inactive).
Next, `COc1ccc(C2C3=C(CC(C)(C)CC3=O)Nc3c2c(=O)n(C)c(=O)n3C)cc1OC` (stereo not drawn): -2.26% (inactive); `O=C(Cc1ccc([N+](=O)[O-])cc1)NCc1ccccc1Cl`: 0.6% (inactive); `CCOC(=O)Cc1csc(NC(=O)CSc2nnc(-c3ccncc3)n2Cc2ccco2)n1`: 2.42% (inactive).
In the case of `CC(C)c1onc(C(=O)N2CCN(c3ccccc3)CC2)c1[N+](=O)[O-]`, the inhibition is -4.37% (inactive).
As to `Cc1ccc(SCC(=O)OCC(=O)N(CCC#N)c2ccccc2)cc1C`, the inhibition is 27.2% (inactive).
Next, `Cc1ccc(N(CCC#N)C(=O)COC(=O)c2cc(C)oc2C)cc1`: -1.99% (inactive).
As for `CC1(c2ccc3ccccc3c2)NC(=O)N(CC(=O)N2CCN(Cc3ccccc3)CC2)C1=O` (stereo not drawn), the inhibition is -2.77% (inactive).
For the compound `Cc1cc(NC(=O)c2cccnc2)ccc1NC(=O)c1cc2ccccc2o1`, the inhibition was 5.9% (inactive).
As to `Cc1[nH]n(-c2ccccc2)c(=O)c1-c1ccccc1`, the inhibition is 2.82% (inactive).
In the case of `Cc1cc(-c2c(C)[nH]n(-c3ccccc3)c2=O)n(-c2ccccc2)n1`, the inhibition is -6.21% (inactive).
As to `O=C(Cc1ccc(Cl)cc1)N/N=C/c1cccc(O)c1`, the inhibition was 9.69% (inactive).
As for `CCc1ccc(N=C2NC(=O)/C(=C/c3cc(OC)c(OC)c(OC)c3)S2)cc1`, the inhibition was 6.19% (inactive).
To `COc1cc(/C=C2\SC(=Nc3ccc(O)cc3)NC2=O)cc(OC)c1O` belongs 2.36% (inactive).
Next, `COc1cccc(NC(=O)Nc2cc(C(=O)O)ccc2C)c1`: 16.4% (inactive); `O=C(CC1(O)C(=O)N(Cc2ccccc2Cl)c2ccccc21)c1ccco1` (stereo not drawn): 7.75% (inactive); `CCc1cccc2c(C(=O)C(NCCOC)c3ccccc3)c[nH]c12` (stereo not drawn): -0.65% (inactive).
Turning to `Cc1ccc(C(=O)Nc2cc([N+](=O)[O-])ccc2C)cc1`, the inhibition was 10.4% (inactive).
Consider `CC(=O)Nc1cccc(-c2nc3ccccc3c(=O)o2)c1`, for which the inhibition is 8.2% (inactive).
For `CC(C)C(=O)Nc1cccc(-c2nc3ccccc3o2)c1`, the inhibition was -4.29% (inactive).
For the compound `CC(C)N(C(C)C)S(=O)(=O)c1ccc(NN)nc1`, the inhibition is 10% (inactive).
In the case of `CCCn1c(N2CCN(C(=O)Nc3ccc(Cl)cc3)CC2)nc2ccccc21`, the inhibition is -1.4% (inactive).
In the case of `CCn1c(N2CCN(Cc3ccc([N+](=O)[O-])cc3)CC2)nc2ccccc21`, the inhibition is 2.71% (inactive).
Turning to `CC1CC1C(=O)OCC(=O)NC(=O)c1ccc(C(C)(C)C)cc1` (stereo not drawn), the inhibition is 4.17% (inactive).
In the case of `CC1C(C#N)=C(SCC(N)=O)NC2=C1C(=O)CC(C)(C)C2` (stereo not drawn), the inhibition was 0.02% (inactive).
`CC(=O)NNC(=O)CCn1nnc(-c2ccc(Cl)cc2)n1`: the inhibition is 0.1% (inactive).
`COC(=O)c1nnn(CC(=O)NC(=O)Nc2cccc(C)c2C)c1C(=O)OC`: the inhibition is -2.49% (inactive).
In the case of `CCc1ccc(C(N)=S)cc1`, the inhibition is 40.3% (inactive).
Consider `CCc1cc(C(N)=S)ccn1`, for which the inhibition is 40.1% (inactive).
As to `CCOC(=O)c1[nH]c2ccc(F)cc2c1NC(=O)CCN1CCOCC1`, the inhibition is 7.04% (inactive).
On to `CCOc1ccccc1-c1nc(SCC(=O)O)n[nH]1`, for which the inhibition is 2.12% (inactive).
With `CCC(=O)c1c[nH]c(C(=O)NCc2cccc(C(F)(F)F)c2)c1`, the inhibition was 3.92% (inactive).
Turning to `CCN1CC=C(c2c[nH]c3ccccc23)CC1`, the inhibition is 4.32% (inactive).
For the compound `C1=C(c2c[nH]c3ccccc23)CCN(Cc2ccccc2)C1`, the inhibition was 8.31% (inactive).
Next, `Cc1ccc(S(=O)(=O)Nc2ccc(N=Nc3ccc(O)cc3)cc2)cc1`: 7.49% (inactive); `Cc1cc(=O)oc2cc(NC(=O)C(C)Oc3cccc(Cl)c3)ccc12` (stereo not drawn): 4% (inactive); `CCOC(=O)c1c(C)[nH]c(C(=O)COC(=O)c2ccc(O)cc2)c1C`: -6.58% (inactive).
Turning to `O=c1c2ccccc2n(CC(O)CN2CCCCC2)c2ccccc12` (stereo not drawn), the inhibition was -4.66% (inactive).
As for `OC(CN1CCCCC1)Cn1c2ccccc2c2ccccc21` (stereo not drawn), the inhibition is 8.7% (inactive).
As to `CC(C)(C)OC(=O)N[C@@H](Cc1ccccc1)C(=O)N1CCC(C(=O)NCC(=O)O)CC1`, the inhibition was -2.02% (inactive).
For the compound `Cc1cccc(N2CCN(C(=O)CCCn3c(=O)[nH]c4ccsc4c3=O)CC2C)c1` (stereo not drawn), the inhibition is 6.71% (inactive).
As to `CCc1ccc2c(c1)[C@]1(C(=O)N2)[C@@H]2C(=O)N(Cc3ccccc3)C(=O)[C@@H]2[C@@H]2CCCN21`, the inhibition is -2.59% (inactive).
Turning to `CCn1nc(C)cc1C(=O)N1CCCC(C(=O)c2ccc3ccccc3c2)C1` (stereo not drawn), the inhibition is 0.73% (inactive).
For `COc1cccc(C(=O)N/N=c2\sc3ccccc3n2C)c1`, the inhibition is 29.6% (inactive).
`Cc1ccc(C(=O)N/N=c2\sc3ccccc3n2C)cc1`: the inhibition is 10.5% (inactive).
Consider `Cc1ccc(S(=O)(=O)N2CCOCC2)cc1C(=O)NC(=S)N1CC(C)OC(C)C1` (stereo not drawn), for which the inhibition was -0.86% (inactive).
For the compound `Cc1ccc(/C=N/NC(=O)c2cccs2)s1`, the inhibition is 43% (inactive).
On to `O=C(N/N=C\c1ccc(Cl)s1)c1cccs1`, for which the inhibition was 63.3% (inactive).
Take `CC1(C)CC(=O)C=C(c2cccc(Br)c2)C1`: the inhibition was -4.12% (inactive).
For `COc1cc(-c2nnc(SCC(=O)Nc3ccc(C(=O)O)cc3)o2)cc(OC)c1OC`, the inhibition was -0.72% (inactive).
For the compound `COc1cc(NC(=O)C2CCN(S(=O)(=O)c3ccc(N4CCCC4=O)cc3)CC2)cc(OC)c1`, the inhibition is 8.33% (inactive).
Regarding `C=CCNC(=O)N1CCC(c2nc3ccccc3s2)CC1`, the inhibition is -8.35% (inactive).
`Oc1cccc(/C=N/NC(=S)NCCN2CCOCC2)c1O`: the inhibition is -1.62% (inactive).
Take `S=C(NCCN1CCOCC1)N/N=C/c1ccccc1`: the inhibition was -4.03% (inactive).
As for `CCCn1c(SCC(=O)Nc2ccc(S(=O)(=O)N(C)C)cc2)n[nH]c1=O`, the inhibition is -9.52% (inactive).
Regarding `CCn1c(SCC(=O)Nc2ccc3c(c2)OCO3)nnc1C(C)C`, the inhibition is -4.67% (inactive).
`COc1ccc(C2CC(c3ccccc3)=NN2C(=O)COC(=O)c2ccc(S(C)(=O)=O)cc2)cc1` (stereo not drawn): the inhibition is 1.53% (inactive).
`COc1ccc(C2=NN(C(=O)COC(=O)c3ccc(NC(=O)CC#N)cc3)C(c3ccco3)C2)cc1` (stereo not drawn): the inhibition is -7.88% (inactive).
On to `Cc1cccc(-n2c(-c3csc4ccccc34)n[nH]c2=S)c1`, for which the inhibition is 2.9% (inactive).
For `Cc1nonc1NC(=O)CSc1ccccn1`, the inhibition is 2.01% (inactive).
Take `CC(=O)Nc1nonc1NC(=O)CSc1ccccn1`: the inhibition was -2.12% (inactive).
Regarding `CN1C(=O)c2ccccc2N(C)C1c1cccc(O)c1` (stereo not drawn), the inhibition is 0.25% (inactive).
`O=C(CN1C(=O)c2cccc3cccc1c23)NCc1ccccn1`: the inhibition is -1.94% (inactive).
